# Measurements from article PMC11062922 (Nature Chemical Biology, 2023).
# Where two headings read alike, the source gives them in different places.
# How the values were obtained:
# AAK1 = tested on: AAK1; set-up: species or system human, MV4-11 + K-562 + COLO205 + SK-N-BE2 + OVCAR-8; conditions: read-out: apparent Kd, n = 1
# BMP2K = tested on: BMP2K; set-up: species or system human, MV4-11 + K-562 + COLO205 + SK-N-BE2 + OVCAR-8; conditions: read-out: apparent Kd, n = 1
# CLK1 = tested on: CLK1; set-up: species or system human, MV4-11 + K-562 + COLO205 + SK-N-BE2 + OVCAR-8; conditions: read-out: apparent Kd, n = 1
# CLK4 = tested on: CLK4; set-up: species or system human, MV4-11 + K-562 + COLO205 + SK-N-BE2 + OVCAR-8; conditions: read-out: apparent Kd, n = 1
# CSNK2A2 = tested on: CSNK2A2; set-up: species or system human, MV4-11 + K-562 + COLO205 + SK-N-BE2 + OVCAR-8; conditions: read-out: apparent Kd, n = 1
# GSK3A = tested on: GSK3A; set-up: species or system human, MV4-11 + K-562 + COLO205 + SK-N-BE2 + OVCAR-8; conditions: read-out: apparent Kd, compound concentrations: 100 nM and 1000 nM (sheet 'Samples'), n = 1
# GSK3B = tested on: GSK3B; set-up: species or system human, MV4-11 + K-562 + COLO205 + SK-N-BE2 + OVCAR-8; conditions: read-out: apparent Kd, compound concentrations: 100 nM and 1000 nM (sheet 'Samples'), n = 1
# NUAK1 = tested on: NUAK1; set-up: species or system human, MV4-11 + K-562 + COLO205 + SK-N-BE2 + OVCAR-8; conditions: read-out: apparent Kd, compound concentrations: 100 nM and 1000 nM (sheet 'Samples'), n = 1
# Q6ZSR9 = Q6ZSR9 (human, UniProt Q6ZSR9); set-up: species or system MV4-11 + K-562 + COLO205 + SK-N-BE2 + OVCAR-8; conditions: read-out: apparent Kd, n = 1
# Q6ZSR9, sequence (Q6ZSR9 whole entry, looked up): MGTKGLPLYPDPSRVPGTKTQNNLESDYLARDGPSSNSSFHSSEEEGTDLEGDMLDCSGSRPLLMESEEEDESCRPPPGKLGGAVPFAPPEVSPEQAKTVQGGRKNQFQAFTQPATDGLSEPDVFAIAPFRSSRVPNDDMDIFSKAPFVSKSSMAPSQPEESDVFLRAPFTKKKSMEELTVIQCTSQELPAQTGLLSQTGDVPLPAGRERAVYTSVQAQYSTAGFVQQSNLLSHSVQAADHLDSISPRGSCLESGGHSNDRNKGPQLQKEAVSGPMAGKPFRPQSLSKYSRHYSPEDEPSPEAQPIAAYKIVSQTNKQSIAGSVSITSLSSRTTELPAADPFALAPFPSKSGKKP
# CSNK2A1;CSNK2A3 = tested on: CSNK2A1;CSNK2A3; set-up: species or system human, MV4-11 + K-562 + COLO205 + SK-N-BE2 + OVCAR-8; conditions: read-out: apparent Kd, n = 1
# GAK = tested on: GAK; set-up: species or system human, MV4-11 + K-562 + COLO205 + SK-N-BE2 + OVCAR-8; conditions: read-out: apparent Kd, compound concentrations: 100 nM and 1000 nM (sheet 'Samples'), n = 1
# MELK = tested on: MELK; set-up: species or system human, MV4-11 + K-562 + COLO205 + SK-N-BE2 + OVCAR-8; conditions: read-out: apparent Kd, compound concentrations: 100 nM and 1000 nM (sheet 'Samples'), n = 1
# PAK4 = tested on: PAK4; set-up: species or system human, MV4-11 + K-562 + COLO205 + SK-N-BE2 + OVCAR-8; conditions: read-out: apparent Kd; compound concentrations: 100 nM and 1000 nM (sheet 'Samples'), CATDS: 2.6532527955357901E-2; n = 1
# RET = tested on: RET; set-up: species or system human, MV4-11 + K-562 + COLO205 + SK-N-BE2 + OVCAR-8; conditions: read-out: apparent Kd; compound concentrations: 100 nM and 1000 nM (sheet 'Samples'), CATDS: 3.2863733799292097E-2; n = 1
# [1] = compound concentrations:100 nM and 1000 nM (sheet 'Samples')
smiles,measurement,setting,value
CCN(CC)Cc1ccc(Nc2nccc(-c3cnn4ncccc34)n2)cc1 [GW780056X],potency estimated from few doses,"AAK1; compound concentrations: 100 nM and 1000 nM (sheet 'Samples'), CATDS: 2.17265123337868E-2",1.01 µM
same,potency estimated from few doses,"BMP2K; compound concentrations: 100 nM and 1000 nM (sheet 'Samples'), CATDS: 1.8132469854257299E-2",1.95 µM
same,potency estimated from few doses,"CLK1; compound concentrations: 100 nM and 1000 nM (sheet 'Samples'), CATDS: 3.2985166948547001E-2",0.346 µM
same,potency estimated from few doses,"CLK4; compound concentrations: 100 nM and 1000 nM (sheet 'Samples'), CATDS: 3.0818268189282499E-2",0.403 µM
same,potency estimated from few doses,"CSNK2A2; compound concentrations: 100 nM and 1000 nM (sheet 'Samples'), CATDS: 1.97839070790959E-2",1.38 µM
same,potency estimated from few doses,GSK3A; CATDS: 2.5871712918447001E-2,0.616 µM
same,potency estimated from few doses,GSK3B; CATDS: 2.3506229340690101E-2,0.798 µM
same,potency estimated from few doses,NUAK1; CATDS: 0.242637090604084,0.0116 µM
same,potency estimated from few doses,"Q6ZSR9; compound concentrations: 100 nM and 1000 nM (sheet 'Samples'), CATDS: 2.1989322106712401E-2",0.971 µM
c1ccc(-c2n[nH]cc2Nc2ccnc3ccccc23)nc1 [GW694077X],potency estimated from few doses,"AAK1; compound concentrations: 100 nM and 1000 nM (sheet 'Samples'), CATDS: 0.15981280907647699",0.0229 µM
same,potency estimated from few doses,"BMP2K; compound concentrations: 100 nM and 1000 nM (sheet 'Samples'), CATDS: 0.12898106830803699",0.0316 µM
same,potency estimated from few doses,"CLK1; compound concentrations: 100 nM and 1000 nM (sheet 'Samples'), CATDS: 6.3259021647505201E-2",0.116 µM
same,potency estimated from few doses,"CLK4; compound concentrations: 100 nM and 1000 nM (sheet 'Samples'), CATDS: 2.8276062957920199E-2",0.948 µM
same,potency estimated from few doses,"CSNK2A1;CSNK2A3; compound concentrations: 100 nM and 1000 nM (sheet 'Samples'), CATDS: 2.9027112719044901E-2",0.87 µM
same,potency estimated from few doses,"CSNK2A2; compound concentrations: 100 nM and 1000 nM (sheet 'Samples'), CATDS: 2.7289326995804501E-2",1.07 µM
same,potency estimated from few doses,GAK; CATDS: 2.8408815024035201E-2,0.933 µM
same,potency estimated from few doses,MELK; CATDS: 2.6674495002574999E-2,1.15 µM
same,potency estimated from few doses,"Q6ZSR9; compound concentrations: 100 nM and 1000 nM (sheet 'Samples'), CATDS: 0.16373298432482",0.0221 µM
NS(=O)(=O)c1cccc(-c2ccc3c(NC(=O)C4CC4)n[nH]c3c2)c1 [SB-741905],potency estimated from few doses,"AAK1; compound concentrations: 100 nM and 1000 nM (sheet 'Samples'), CATDS: 0.126213197239569",1.21 µM
same,potency estimated from few doses,"Q6ZSR9; compound concentrations: 100 nM and 1000 nM (sheet 'Samples'), CATDS: 0.101605627816376",2.41 µM
CC(C)(CO)CNC(=O)c1ccc2c(c1)/C(=N/Nc1ccc(S(N)(=O)=O)cc1)C(=O)N2 [GW301784X],potency estimated from few doses,AAK1; [1],1.82 µM
same,potency estimated from few doses,BMP2K; [1],1.84 µM
same,potency estimated from few doses,CLK1; [1],0.878 µM
same,potency estimated from few doses,CLK4; [1],0.612 µM
same,potency estimated from few doses,CSNK2A1;CSNK2A3; [1],0.12 µM
same,potency estimated from few doses,CSNK2A2; [1],0.0643 µM
same,potency estimated from few doses,Q6ZSR9; [1],1.6 µM
CN[C@H](C#Cc1c(F)ccc2c1/C(=C/c1[nH]ccc1OC)C(=O)N2)CO.Cl [RO0283049-001],potency estimated from few doses,"AAK1; compound concentrations: 100 nM and 1000 nM (sheet 'Samples'), CATDS: 2.8240152121160999E-2",0.574 µM
same,potency estimated from few doses,"BMP2K; compound concentrations: 100 nM and 1000 nM (sheet 'Samples'), CATDS: 7.2716114591836398E-2",0.0798 µM
same,potency estimated from few doses,"CSNK2A1;CSNK2A3; compound concentrations: 100 nM and 1000 nM (sheet 'Samples'), CATDS: 2.0504154829503698E-2",1.69 µM
same,potency estimated from few doses,"CSNK2A2; compound concentrations: 100 nM and 1000 nM (sheet 'Samples'), CATDS: 2.5963864867474401E-2",0.73 µM
same,potency estimated from few doses,GAK; CATDS: 2.5381960568832601E-2,0.781 µM
same,potency estimated from few doses,GSK3A; CATDS: 5.21732936396841E-2,0.145 µM
same,potency estimated from few doses,GSK3B; CATDS: 5.3689374792110299E-2,0.137 µM
same,potency estimated from few doses,MELK; CATDS: 2.5364281194585201E-2,0.783 µM
same,potency estimated from few doses,NUAK1; CATDS: 5.6502774837069003E-2,0.125 µM
same,potency estimated from few doses,PAK4,0.685 µM
same,potency estimated from few doses,"Q6ZSR9; compound concentrations: 100 nM and 1000 nM (sheet 'Samples'), CATDS: 2.6998984012354399E-2",0.651 µM
same,potency estimated from few doses,RET,0.389 µM
